# This is part of a sample that, as a whole, favours compounds with a hit. Of some 83,000 tested, about 20% had one in any assay.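 Plates (96-well) were seeded with cells, treated with compound at one concentration, and incubated for 48 hours before percent growth was determined.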 Values without a mark were called inactive. Calls of active or inactive are those of the source. Rule for the calls: active = growth percent below 10; inactive = the rest.
# System: HS 578T breast
# Assay: NCI-60 one-dose screen, 48 h (100 = growth as untreated, 0 = no growth, -100 = all killed)
# Conditions: 10 µM
row,SMILES,growth
1,COc1cc2c3c(n([C@@H]4CCOC4)c(=O)c2cc1OC)-c1cc2c(cc1C3=O)OCO2,109%
2,COc1ccc(-c2cc(-c3ccccc3)nc(SCCCCCCC(=O)NO)n2)cc1,54%
3,COc1ccc(-c2nn(-c3cccc(Cl)c3)cc2-c2c(C#N)c(=O)n3[nH]c(-c4ccccc4)nc3c2C#N)cc1,101%
4,Clc1nc2ccccc2cc1Cn1nnc(Cc2ccccc2)n1,76.6%
5,CN1CCc2c(sc3nc4n(-c5ccc(Cl)cc5)cnn4c(=O)c23)C1,115%
6,O=C(CCCCNC(=O)c1nc(-c2ccccc2)n(-c2ccccc2)n1)NO,60.8%
7,Cc1c2c[n+](C(C)C)ccc2c(C)c2c1[nH]c1ccccc12,22.8%
8,Cc1c2cnccc2c(C)c2c1c1cc(O)ccc1n2C(C)C,3.64% (active)
9,CC(C)(C)OC(=O)CN1CCc2c(sc3ncnc(N/N=C/c4cccc5ccccc45)c23)C1,21.5%
10,Nc1nc(-c2cccnc2)nc2c1sc(=S)n2-c1ccccc1,91.4%
11,CC(C)(C)OC(=O)N1CCc2c(sc3ncnc(N/N=C/c4cccc(Br)c4)c23)C1,71.2%
12,O=C(CCCSc1nc(-c2ccc(Cl)cc2)cc(-c2ccc(Cl)cc2)n1)NO,53.5%
13,CN1CCc2c(sc3nc4n(-c5ccc(Cl)cc5)c(=O)[nH]n4c(=O)c23)C1,121%
14,CCNc1nc(C(F)(F)F)nc2c1sc(=S)n2-c1ccccc1,107%
15,IC(I)I,-4.06% (active)
